Compounds without any hit were thinned out: in the full panel of roughly 83,000, 20% have a hit.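 How to read the values: 0–100, growth inhibition (40 = 60% inhibited); 0, no net growth; -100 to 0, cell death (-40 = 40% of starting cells died; -100 = all dead).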 Unmarked numbers belong to inactive results. Activity calls are given as the source filed them. Rule for the calls: active = growth percent below 10; inactive = the rest.
Experiments:
Experiment in all cases: NCI-60 one-dose screen, 48 h (100 = growth as untreated, 0 = no growth, -100 = all killed)
Conditions in all cases: 10 µM unless noted
[1] = system: T-47D breast
[2] = system: BT-549 breast
[3] = system: MDA-MB-435 melanoma
[4] = system: SW-620 colon
[5] = system: MCF7 breast
[6] = system: HCT-116 colon
[7] = system: HCC-2998 colon
[8] = system: KM12 colon

| Compound | growth [1] | growth [2] | growth [3] | growth [4] | growth [5] | growth [6] | growth [7] | growth [8] |
| --- | --- | --- | --- | --- | --- | --- | --- | --- |
| CC(=O)OC[C@]12CC[C@@H](C(=O)CBr)[C@@H]1[C@H]1CC[C@@H]3[C@@]4(C)CCCNC(C)(C)[C@@H]4CC[C@@]3(C)[C@]1(C)CC2 | -69.9% [100 µM] (active) | -62% [100 µM] (active) | -87.9% [100 µM] (active) | -58% [100 µM] (active) | -54.3% [100 µM] (active) | -71.2% [100 µM] (active) | -83.3% [100 µM] (active) | -78.2% [100 µM] (active) |
| C=C(C)[C@@H]1CC[C@]2(C(=O)O)CC[C@]3(C)[C@H](CC[C@@H]4[C@@]5(C)C/C(=C/c6ccco6)C(=O)C(C)(C)[C@@H]5CC[C@]43C)[C@@H]12 | -8.1% [100 µM] (active) | -67.8% [100 µM] (active) | -75.9% [100 µM] (active) | -34.7% [100 µM] (active) | -53.2% [100 µM] (active) | -74.7% [100 µM] (active) | -78.1% [100 µM] (active) | -96.3% [100 µM] (active) |
| Cc1ccc(-c2cc(-c3ccc(C)cc3)nc(N3CCN(CCNc4ccnc5cc(Cl)ccc45)CC3)n2)cc1 | 71.8% | 67.6% | 23.3% | -29.1% (active) | 15.5% | -3.1% (active) | 16.6% | 31.9% |
| CC(C)=CC/C=C(/C)[C@H]1CC[C@]2(C)[C@@H]1CC[C@@H]1[C@@]3(C)CCCNC(C)(C)[C@@H]3CC[C@]12C | -50.9% [100 µM] (active) | -54.9% [100 µM] (active) | -75.4% [100 µM] (active) | -57.5% [100 µM] (active) | -54.6% [100 µM] (active) | -61% [100 µM] (active) | -50.5% [100 µM] (active) | -57.4% [100 µM] (active) |
| CCOc1ccc(S(=O)(=O)Nc2ccc3c(c2)N(S(=O)(=O)CC)CCC3)cc1 | 68.1% | 95.2% | 78.8% | 68.3% | 44.9% | 90.8% | 78.2% | 77% |
| C=C(C)C1CCC2(C(=O)O)CCC3(C)C(CCC4C5(C)CCC(OC(=O)NCc6ccccc6)C(C)(C)C5CCC43C)C12 (stereo unspecified) | 33.9% | 64.8% | 58.7% | 34.9% | 35.9% | 18% | 51.3% | 28.1% |
| C=C(C)[C@@H]1CC[C@]2(C(N)=O)CC[C@]3(C)[C@H](CC[C@@H]4[C@@]5(C)C/C(=C/c6cccnc6)[C@H](O)C(C)(C)[C@@H]5CC[C@]43C)[C@@H]12 | 16.1% [100 µM] | 26.6% [100 µM] | 9% [100 µM] (active) | 18.8% [100 µM] | 11.3% [100 µM] | 7.1% [100 µM] (active) | 19.5% [100 µM] | 14.2% [100 µM] |
| c1cc2ccc1CNCCN1CCNCc3ccc(cc3)Oc3ccc(cc3)CNCCN(CCNCc3ccc(cc3)O2)CCNCc2ccc(cc2)Oc2ccc(cc2)CNCC1 | -64.5% (active) | 82.1% | -96.3% (active) | -75.5% (active) | -75.4% (active) | -89.7% (active) | -87.8% (active) | -88.6% (active) |
| Nc1ccc(Cl)c([N+](=O)[O-])c1 | 91.9% | 95.1% | 95.1% | 104% | 101% | 97.7% | 94.4% | 96.1% |
| CC(C)(C)OC(=O)N1C=C/C(=C\Cn2cc(-c3ccccc3)nn2)CC1 | 41.1% | 58.1% | 85.2% | 93.8% | 65.5% | 74.1% | 88.4% | 88.9% |
| c1cc2ccc3cc2cc1CNCCN1CCNCc2ccc4ccc(cc4c2)CNCCN(CCNC3)CCNCc2ccc3ccc(cc3c2)CNCC1 | -6.97% (active) | 97.3% | -5.25% (active) | 23.4% | -5.39% (active) | 5.35% (active) | 19.2% | -15.5% (active) |
| C=C(C)[C@@H]1CC[C@]2(C(=O)N3CCN(C)CC3)CC[C@]3(C)[C@H](CC[C@@H]4[C@@]5(C)C/C(=C/c6ccncc6)[C@H](O)C(C)(C)[C@@H]5CC[C@]43C)[C@@H]12 | 10.8% [100 µM] | -43% [100 µM] (active) | -39.7% [100 µM] (active) | -55.4% [100 µM] (active) | -60.6% [100 µM] (active) | -79.3% [100 µM] (active) | -80.7% [100 µM] (active) | -80.4% [100 µM] (active) |
| CC(C)[C@H]1CCC2=C3CC[C@]45OC(=O)[C@@]6(CCC(C)(C)C[C@H]64)CC[C@@]5(C)[C@]3(C)CC[C@@]21C | 53.9% [100 µM] | 82.1% [100 µM] | 78.5% [100 µM] | 78.7% [100 µM] | 61.2% [100 µM] | 51.6% [100 µM] | 97.9% [100 µM] | 76% [100 µM] |
| COc1ccc(/C=C2\N=C(Nc3ccccc3)N(NC(=O)c3ccccn3)C2=O)cc1 | 63.6% | 94.1% | 98.7% | 102% | 87.5% | 90.1% | 105% | 96.1% |
| COc1ccccc1S(=O)Nc1ccccc1 (stereo unspecified) | 107% | 108% | 97.6% | 72% | 95.1% | 115% | 107% | 106% |
| O=C1Cc2c(sc3c(F)cccc23)C(c2ccccc2[N+](=O)[O-])N1 (stereo unspecified) | 78.6% | 99.6% | 108% | 79.3% | 81.4% | 85.9% | 119% | 100% |
| Cc1ccc(-n2nc3n(/c2=N\C(=O)NS(=O)(=O)c2ccc(C)cc2)CCN3C2=NCCN2)cc1 | 78.3% | 84.4% | 97.3% | 104% | 94.6% | 87.3% | 97.3% | 105% |
| CCOC(=O)c1cnc2ccc(Br)cc2c1Nc1cccc(S(N)(=O)=O)c1 | 81.4% | 96.3% | 101% | 99.2% | 93.8% | 85.6% | 115% | 96% |
| Fc1ccc(NC(=S)c2ccccc2)cc1 | 96.4% | 90.3% | 98% | 102% | 93.9% | 103% | 116% | 100% |
| c1ccc2c(c1)CN(CCCN1CCOCC1)C2 | 101% | 121% | 98.2% | 107% | 94.6% | 97.9% | 98.6% | 102% |
| O=C(Nc1cccc2ccccc12)c1cc2ccccc2cc1O | 14.4% | 11.6% | 0.191% (active) | 16.6% | 8.7% (active) | 7.65% (active) | 27.7% | 10.2% |
| CC(=O)Nc1ccc2nc3ccc(NC(C)=O)cc3[n+](-c3ccccc3)c2c1 | 93.4% | 101% | 123% | 116% | 73.1% | 95.6% | 108% | 116% |
| CCNC(=O)N1CCc2c(Cl)c3c(c(OC)c2[C@@H]1[C@H]1OCc2c1ccc(OC)c2OC)OCCO3 | 20.5% | 55.9% | -43.4% (active) | 17.5% | 16.1% | 18.2% | 61.1% | 18.7% |
| O=C1Nc2ccccc2/C1=C/C(=O)c1ccc(N2CCOCC2)cc1 | 81.1% | 97% | 96% | 51.6% | 79.5% | 92.2% | 101% | 105% |
| Cc1ccc(NC(=S)/N=c2/n(-c3ccccc3)nc3n2CCN3C2=NCCN2)cc1 | 92.2% | -6.96% (active) | 105% | 97% | 94.6% | 48.6% | 102% | 109% |
| O=c1c2c3c(sc2n2cnnc2n1Cc1ccccc1)CCCC3 | 38.4% | 95.7% | 113% | 113% | 96.6% | 122% | 105% | 113% |
| Cn1cc(-c2nnc(-c3cn(C)c4ncccc34)o2)c2ccccc21 | 12.2% | 42.4% | -32.8% (active) | 26.7% | 20.2% | 23% | 65.7% | 22.1% |

Source: PubChem BioAssay (NCI)
